Shown are actives, neighbours in structure and some others; about 5.7% of the full set was active somewhere.
AHR act: human AHR activation. P35869. AHR-responsive luciferase reporter cells, luminescence. activation, % at 5 µM. 320,000 tested, 2.5% active. AID 2796; in the data active means activation above about 47%;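 further: 0% = vehicle wells and 100% = reference agonist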
ssDAF-12 act: S. stercoralis DAF-12 activation, primary screen | HEK293 ssDAF-12/GRIP1 lit1-tk-luc reporter, luminescence; % of 3 µM dafachronic acid response | activation, % at 6.8 µM | 370,000 tested, 1% active | AID 652126;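 active means activation above the mean over all tested compounds plus 3 SD, cut at about 0.9% in these data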;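 further: 0% = DMSO-only wells and 100% = 3 µM delta7-dafachronic acid wells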
hgDAF-12 ag: activates the H. glycines DAF-12 receptor ligand-binding domain; HEK293 GAL4-hgDAF12 UAS-luciferase reporter, agonist luminescence; normalized to butyrate control; activation, % at 6.8 µM; 370,000 tested, 1.8% active; AID 687014;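 active means activation above a cutoff set at the mean of all screened compounds plus 3 SD, cut at about 10% in these data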;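 further: 0% = DMSO wells and 100% = sodium butyrate wells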
hcDAF-12 act: activates DAF-12 receptor from parasite H. contortus. HEK293 hcDAF-12 lit1-tk-luc reporter, luminescence; 0% DMSO, 100% Δ7-dafachronic acid. activation, % at 6.8 µM. 370,000 tested, 1.4% active. AID 652067;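 active means activation above the mean of all tested compounds plus 3 SD, cut at about 5.5% in these data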;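 further: 100% = response to 3 µM Δ7-dafachronic acid high control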
DAX1 inh-1: inhibits human nuclear receptor DAX1 | HEK293 Gal4-DAX1 luciferase reporter, luminescence | inhibition, % at 6.75 µM | 340,000 tested, 0.99% active | AID 504766;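 active means inhibition above the mean over all tested compounds plus 3 SD, cut at about 4.2% in these data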;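 further: 0% = DAX1-transfected cells with DMSO and 100% = empty-vector control cells with DMSO; inhibition shows as a rise in luminescence from relieved DAX1 repression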
Target sequence (P51843 207-470 limits assumed): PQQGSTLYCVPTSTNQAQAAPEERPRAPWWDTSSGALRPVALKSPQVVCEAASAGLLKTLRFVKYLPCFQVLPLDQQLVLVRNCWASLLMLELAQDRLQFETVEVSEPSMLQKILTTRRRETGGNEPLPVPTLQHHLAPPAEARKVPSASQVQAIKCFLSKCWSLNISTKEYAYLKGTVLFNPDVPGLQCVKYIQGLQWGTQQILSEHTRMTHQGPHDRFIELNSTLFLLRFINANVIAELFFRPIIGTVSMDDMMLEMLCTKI
DAX1 inh-2: blocks DAX1 repression of SF-1 activated StAR promoter; AID 652010; 370,000 tested, 1.1% active; HEK293T StAR-luciferase reporter, SF-1/DAX-1 repression relief; inhibition, % at 6.8 µM;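 active means inhibition above the mean over all tested compounds plus 3 SD, cut at about 3.6% in these data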;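 further: 0% = DAX-1 cells with DMSO and 100% = cells lacking DAX-1 with DMSO; higher inhibition means more luminescence from relief of DAX-1 repression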
An asterisk follows results filed as active; / = no result shown.

SMILES	AHR act	ssDAF-12 act	hgDAF-12 ag	hcDAF-12 act	DAX1 inh-1	DAX1 inh-2
CCOc1ccc2nc(SCC(=O)c3cccs3)sc2c1	28	1	12*	4	3	2
Cc1cccc(/C=N/NC(=O)c2cccc(Cl)c2)n1	-2	-1	1	2	1	0
O=C(O)COCC(=O)N1CCc2c([nH]c3ccccc23)C1C(F)(F)F (configuration not stated)	0	-1	0	0	0	-1
CSc1cccc(NC(=O)Cc2ccccc2[N+](=O)[O-])c1	7	-1	6	0	0	0
CC(=O)Nc1ccc(NC(=O)c2nc(S(=O)(=O)Cc3cccc(C)c3)ncc2Cl)cc1	0	-1	-5	-3	0	4.0*
Fc1ccccc1N1CCN(C2CCCN(Cc3ccccc3C(F)(F)F)C2)CC1 (configuration not stated)	0	0	1	1	1	0
CCCn1c(=S)[nH]c2cc(C(=O)N3CCN(c4ccc(F)cc4)CC3)ccc2c1=O	/	-1	-1	1	1	0
CCCCN1C(=O)N2Cc3cc(OC)ccc3C2CS1(=O)=O (configuration not stated)	/	-1	11*	5.6*	/	1
COc1ccc(/C=C/C(=O)NC(=S)N2CCOCC2)cc1	3	0	7	2	1	0
Fc1ccc(-c2csc(NC3=NCCC3)n2)cc1	55*	-1	1	0	-1	1
Cc1nc2ccccc2c(=O)n1CCc1ccccc1	51*	-1	5	0	-1	-1
FC(F)(F)c1cnc(COc2cc(Cl)cc(Cl)c2)c(Cl)c1	-3	-1	3	0	5.8*	0
Cc1ccc(C)c(N/C(N)=N/c2nc(C)cc(C)n2)c1	29	-1	0	-3	-2	-1
Cc1cccc(Nc2nc(-c3c(C)nc4ccccn34)cs2)c1	-4	-3	-5	-4	-3	-3
O=c1oc(CCCO)cc2ccc(/C=C/c3cccc([N+](=O)[O-])c3)cc12	-1	-1	7	1	1	0
Cc1ccc(-c2c[n+](CC(=O)Nc3ccccc3C)c3n2CCC3)cc1	0	-2	-1	1	4.3*	0
CCc1ccc(OCC(=O)NNC(=S)NC(=O)C2CCCCC2)c(Br)c1	3	-1	1	0	0	1
CN1CCN(CC(O)COc2ccc(C34CC5CC(CC(C5)C3)C4)cc2)CC1 (configuration not stated)	/	-1	3	-1	2	0
CCC(CO)Nc1ccn2nc(-c3cccc(Cl)c3)cc2n1 (configuration not stated)	/	0	13*	4	/	3.9*
Nc1cc(=O)[nH]c(SCC(=O)Nc2ccc(S(=O)(=O)N3CCCC3)cc2)n1	0	-2	9	0	4.3*	-1
COc1cccc(Nc2ncnc3sccc23)c1	52*	-1	10	2	1	1
CCOC(=O)CSc1nc2ccsc2c(=O)[nH]1	2	-1	2	0	1	0
O=C1COc2ccc(S(=O)(=O)N3CCC(C(=O)NCc4ccccc4)CC3)cc2N1	0	-1	2	-1	1	0
CC(=O)Nc1ccc(Nc2nc(-c3sc(C)nc3C)cs2)cc1	-3	-2	-3	-4	-3	-2
Cc1ccc2nc(SCC(=O)NCc3ccccc3)nc(=O)n2c1	0	-1	0	0	-1	0
SMILES	AHR act	ssDAF-12 act	hgDAF-12 ag	hcDAF-12 act	DAX1 inh-1	DAX1 inh-2
Nc1cc(C(F)(F)F)ccc1NCCc1ccccn1	64*	-1	0	-1	-1	-1
CCCCCCCCN1C(=O)[C@@H](CC(=O)NCCC(C)C)C[C@@]2(C(=O)OC)C1=C[C@H](C1CCCC1)O[C@@H]2C	/	-1	2	2	/	0
CCC(NC(=O)c1cccc2c1C(=O)N(Cc1cccnc1)C2)c1ccccc1 (configuration not stated)	/	-2	-2	-1	/	-1
CC(=O)N1CCC(c2c[nH]c3ccccc23)CC1	2	-1	-1	-1	2	0
O=c1cc(-c2ccccc2)[nH]c2ccc(F)cc12	58*	-1	1	0	1	1
O=C(CN1C(=O)NC2(CCCCC2)C1=O)Nc1cccc(S(=O)(=O)N2CCCC2)c1	-1	0	0	-1	1	4.6*
CC(/C=C/c1ccco1)=N\NC(=O)c1cccc(Cl)c1	8	0	6	3	1	1
CCOC(=O)C1CCN(C(=O)C2(NC(=O)NC3CCCCC3)CCCCC2)CC1	0	-1	0	-2	0	0
O=[N+]([O-])/C=C/c1cc2ccccc2[nH]1	34	0	6	5.8*	0	0
C/C(CC(=O)Nc1ccc(N(C)C)cc1)=N\NC(=O)c1cnccn1	52*	-1	3	-2	-1	1
Cc1cc(=O)oc2c(C)c(OCC(=O)N3CCC(C(=O)O)CC3)ccc12	-1	-1	0	-1	2	0
Cc1cc(Br)cn2c(Cc3ccccc3C(F)(F)F)c(-c3ccco3)nc12	/	-1	-2	-1	/	-1
CCCC/C(C)=N/NC(=O)c1cn(-c2ccccc2)nc1-c1ccccc1	9	-2	-4	-1	-1	0
Cc1cc(C)c(C(=O)N2CCCC(Nc3ccc(C)c(C)c3)C2)o1 (configuration not stated)	63*	-1	2	-4	0	-3
Nc1ccc(C(=O)N/N=C/c2c[nH]c3ccccc23)cc1	14	-1	4	4	1	0
COc1ccc2c(C(=O)c3ccc(C)cc3)n(CCCC(N)=O)[n+]([O-])c2c1	23	0	1	6.1*	-1	0
O=C(CCC(=O)N1CCN(S(=O)(=O)c2ccccc2)CC1)c1ccc(Br)cc1	2	-1	2	-1	-1	0
Cc1ccccc1OCc1nnc2n1CC(C)S2 (configuration not stated)	1	0	3	1	4.6*	-1
Cc1cc(OCC(=O)OCC(=O)N(C)c2c(N)n(Cc3ccccc3)c(=O)[nH]c2=O)ccc1Cl	2	-1	1	1	1	-1
O=C(N/N=C/c1ccccc1)c1ccco1	7	-1	8	2	5.8*	1
CCC(C(=O)O)N1C(=O)C2CCCCC2C1=O (configuration not stated)	2	0	0	-1	4	1
Cc1cc(C)nc(SC2CCCCC2O)n1 (configuration not stated)	12	-1	4	5.8*	1	1
N#C/C(=C/c1ccc(N2CCCCC2)o1)C(=O)Nc1ccc(Cl)cc1	8	-2	11*	-1	0	1
Cc1noc(C(=O)Nc2ccc(F)cc2F)c1Cl	/	0	3	0	4.2*	0
COc1ccc(/C=C2\SC(=O)N(CC(=O)N(C)C3CCS(=O)(=O)C3)C2=O)cc1 (configuration not stated)	4	1.0*	2	2	1	1
Cc1cc(N/N=C/c2ccncc2)nc2ccccc12	/	-1	4	3	3	3.9*
O=C(CN1C(=O)NC2(CCOc3ccccc32)C1=O)c1ccc(F)c(F)c1 (configuration not stated)	8	0	2	1	1	-1
COc1ccc(/C=C2\SC(=O)N(CCC(=O)N3CCCCC3)C2=O)cc1OC	2	-1	-1	-1	5.8*	0
CC(C)[C@H](NC(=O)c1ccc(Cl)cc1Cl)C(=O)N1CCC[C@H]1C(=O)NCCc1ccccc1Cl	/	-1	2	0	/	0

High-throughput results from PubChem BioAssay.
